In PubChem BioAssay one finds z-score data, which are given here for 14 molecules.

The source made the active and inactive calls.

The nature of experiment [1]: A549 cell viability effects, profiling panel, calcein-AM fluorescence, 48 h, basal (AID 1162). Conditions: higher = more signal.
Experiment [2] in a line: adipocyte viability effects, profiling panel, cell-based, 3T3-L1 adipocytes, calcein-AM fluorescence, 48 h, basal (AID 1163). The settings on record: 3T3-L1 adipocytes viability, higher = more signal.
The nature of experiment [3]: HepG2 cell viability effects, profiling panel, calcein-AM fluorescence, 48 h, basal (AID 1164). Conditions: higher = more signal.
Experiment [4] is described as follows: MM1S cell viability effects, profiling panel, calcein-AM fluorescence, 48 h, basal (AID 1165).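 Also: viability of MM1S multiple myeloma cells under basal unstimulated conditions.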 Conditions: higher = more signal.
Experiment [5] in a line: basal RPMI8226 viability, no added stimulus, profiling panel, cell-based, calcein-AM fluorescence, 48 h, PK04 Diversity Set (AID 1166).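 Also: cells grown under basal conditions without added stimulus.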 Conditions: RPMI8226 myeloma viability, higher = more signal.
The nature of experiment [6]: basal HepG2 mitochondrial membrane potential changes, profiling panel, cell-based, JC-1 fluorescence, 24 h, 100 nL compound (AID 1167). Conditions: higher = more signal.
Experiment [7] is described as follows: basal 3T3-L1 adipocyte mitochondrial potential changes, profiling panel, cell-based, JC-1 fluorescence, 3T3-L1 adipocytes, 24 h, 100 nL compound (AID 1168). Conditions: JC-1 mitochondrial fluorescence, higher = more signal, called active from +8 up or from −8 down.
Experiment [8] can be described thus: basal RPMI8226 mitochondrial membrane potential changes, profiling panel, cell-based, JC-1 fluorescence, 24 h, 100 nL compound (AID 1169). The settings on record: RPMI8226 myeloma, JC-1 mitochondrial potential fluorescence, higher = more signal.
Experiment [9] can be described thus: basal MM1S mitochondrial membrane potential changes, profiling panel, cell-based, JC-1 fluorescence, 24 h, 100 nL compound (AID 1170). Conditions: higher = more signal.
Experiment [10] is described as follows: A549 lung cancer cell viability effects, profiling panel, resazurin fluorescence, 24 h, PK04 Diversity Set (AID 1171). The settings on record: higher = more signal, called active from +8 up or from −8 down. For orientation: The colour change of resazurin is a common sign of viable cells or microbes.
Also: test concentration not given here.

As for `COc1ccc(O[C@H]2C=C[C@@H](c3ccccc3)O[C@@H]2COC(=O)CCC(C)=NO[C@H](C)c2cn([C@@H]3COC[C@H]3O)nn2)cc1`, the z-score is -1.24 in experiment [1]; -0.547 in [2]; -1.22 in experiment [3]; -0.913 in experiment [4]; -1.22 in experiment [5]; -1.63 in [6]. Also, the z-score in experiment [7] is -1.03 (inactive); in experiment [8] it was 0.923; in experiment [9], -1.25; in experiment [10], 1.47 (inactive).
On to `COC(=O)[C@@H]1CC[C@H](C)[C@@H](c2ccc(C)cc2)N1C(=O)c1ccc(C=NOC(C)CN2CCCCc3nc(C)c(C)cc32)cc1` (stereo not given in full), for which the z-score in experiment [1] is -1.19; in experiment [2], -0.0501; in experiment [3], -2.59; in experiment [4], -2.73; in [5], -4; in [6] it was -0.414. Besides, the z-score in experiment [7] is -1.72 (inactive); in [8] it was -1.16; in [9] it was -1.54; in experiment [10], 2.21 (inactive).
As to `C[C@@H](c1ccccc1)N1C(=O)[C@H]2[C@H]3[C@H](O)[C@H](O)CC(=NNC(=O)OCc4ccccc4)[C@H]3CC[C@H]2C1=O`, the z-score is -0.34 in experiment [1]; -0.903 in experiment [2]; -0.208 in experiment [3]; -0.0615 in experiment [4]; 0.127 in [5]; -1.05 in experiment [6]. Moreover, the z-score in experiment [7] is -0.0829 (inactive); in experiment [8] it was 0.502; in experiment [9], 0.00989; in [10], -0.0339 (inactive).
In the case of `CCOC(=O)CCN1C(=O)[C@H]2[C@H]3[C@H](O)C=CC(=O)[C@@H]3CC[C@H]2C1=O`, the z-score in [1] is 0.0872; in [2], 0.0636; in [3] it was 0.338; in experiment [4], -0.921; in experiment [5], 0.586; in experiment [6], 0.0469. Also, the z-score in experiment [7] was 0.53 (inactive); in experiment [8], 0.203; in experiment [9] it was 0.176; in experiment [10], 0.289 (inactive).
As to `O=C1[C@H]2[C@H]3[C@H](O)[C@H](O)CC(=NO[C@@H]4O[C@H](CO)[C@@H](O)[C@H](O)[C@H]4O)[C@H]3CC[C@H]2C(=O)N1C1CCCCC1`, the z-score is -0.649 in experiment [1]; 0.034 in experiment [2]; -0.627 in [3]; 0.206 in experiment [4]; 0.115 in experiment [5]; -0.871 in experiment [6]. The z-score is -1.53 (inactive) in experiment [7], 0.368 in experiment [8], -0.11 in [9] and 0.302 (inactive) in experiment [10].
Regarding `O=C1O[C@@H](c2ccccc2)[C@@H](c2ccccc2)N2[C@@H](c3ccccc3OCCO)[C@]3(C(=O)Nc4ccc(C#CCCO)cc43)[C@@H](C(=O)O)[C@H]12`, the z-score in experiment [1] is -0.622; in experiment [2] it was 1.78; in experiment [3] it was -0.173; in [4], -1.43; in experiment [5] it was -1.98; in experiment [6], 0.259. Also, the z-score was -0.881 (inactive) in [7], -0.231 in [8], -0.641 in experiment [9] and -0.0647 (inactive) in [10].
Consider `CCOC(=O)[C@H](Cc1ccccc1)NC(=O)CCC1CC(OC(=O)NCc2ccc3c(c2)OCO3)CC2(CCCC(COC(=O)NCC3CCCCC3)O2)O1` (stereo not given in full), for which the z-score was 0.0417 in experiment [1]; -0.0963 in [2]; -0.264 in experiment [3]; -2.06 in experiment [4]; -2.09 in experiment [5]; 1.84 in [6]. Besides, the z-score in [7] is -0.0648 (inactive); in [8], -0.00903; in experiment [9], -0.306; in [10], 1.02 (inactive).
As to `CC(=O)OC[C@H]1O[C@H](CCON=C(C)CCN2CCc3nc(-c4ccccc4)c(-c4ccccc4)cc3C2)C=C[C@@H]1OC(C)=O`, the z-score is 0.396 in [1]; 0.235 in [2]; 0.2 in experiment [3]; -2.16 in experiment [4]; 0.091 in [5]; -0.273 in experiment [6]. Also, the z-score in experiment [7] was -1.4 (inactive); in experiment [8], 0.168; in experiment [9], -0.594; in experiment [10], 0.783 (inactive).
Take `CCCCCCc1nc(CCCc2cc3c(c(CCCCCC)n2)[Si](C(C)C)(C(C)C)O[C@H]3c2ccccc2)cc2c1[Si](C(C)C)(C(C)C)O[C@H]2c1ccccc1`: the z-score in experiment [1] was 1.4; in experiment [2], -0.352; in experiment [3], -0.17; in [4], -0.374; in experiment [5] it was -0.966; in experiment [6] it was 0.903. The z-score in experiment [7] is 0.774 (inactive); in experiment [8], -0.308; in experiment [9], 0.396; in experiment [10] it was 1.09 (inactive).
Turning to `COC(=O)C1(C)C=C2C(=C(c3ccccc3)C(=O)C2C)CN1` (stereo not given), the z-score is -1.3 in experiment [1]; -0.492 in [2]; -1.26 in experiment [3]; -0.671 in experiment [4]; -1.49 in experiment [5]; -1.68 in [6]. Further, the z-score in experiment [7] was -2.71 (inactive); in [8] it was 0.2; in experiment [9], -0.933; in experiment [10], -0.72 (inactive).
Regarding `COc1ccc(O[C@H]2C=C[C@@H](c3ccccc3)O[C@@H]2CON=C[C@@H](C)[C@H](OCc2ccccc2)C(C)C)cc1`, the z-score in [1] was 0.688; in experiment [2] it was -0.106; in [3] it was 1.7; in experiment [4], 0.553; in experiment [5], -0.903; in [6], 0.46. In addition, the z-score in experiment [7] was 0.732 (inactive); in experiment [8], -0.0803; in experiment [9], -0.486; in experiment [10] it was -0.463 (inactive).
As for `CC[C@@H](c1ccccc1)n1c(=O)n2n(c1=O)[C@H]1[C@H](O)[C@@H]3O[C@@H]3C(=NOCC(C)C)[C@H]1CC2`, the z-score was -0.342 in experiment [1]; 0.245 in experiment [2]; -0.389 in [3]; -0.288 in experiment [4]; 0.44 in experiment [5]; -1.16 in experiment [6]. Further, the z-score in [7] is -1.67 (inactive); in experiment [8], -0.0693; in experiment [9], 0.448; in experiment [10] it was 0.276 (inactive).
As to `COc1ccc([Si](C)(C)[C@@H]2[C@@H](CC(=O)N3CCC[C@H]3CO)O[C@]3(C(=O)N(Cc4cccc(N5CCC5=O)c4)c4ccccc43)[C@H]2C)cc1`, the z-score in experiment [1] is -0.208; in experiment [2], -1.34; in experiment [3], -4.16; in [4] it was -2.71; in [5], -4.33; in experiment [6], -0.729. In addition, the z-score in experiment [7] is 0.999 (inactive); in experiment [8], -1; in experiment [9], -2.19; in experiment [10], -1.39 (inactive).
As for `O=C1C[C@]2(c3ccc([N+](=O)[O-])cc3)C(=O)N(CCN3CCOCC3)c3cc(CO)ccc3[C@H]2N1CC12CC3CC(CC(C3)C1)C2`, the z-score in experiment [1] is -0.677; in experiment [2] it was 0.15; in experiment [3] it was -0.227; in [4], -0.208; in [5], -1.96; in [6], -0.141. Further, the z-score in experiment [7] is 0.0692 (inactive); in experiment [8], -0.043; in experiment [9], 0.0356; in experiment [10], 0.723 (inactive).
